Here are results for twelve molecules from PubChem BioAssay (NCATS).

Results filed as inconclusive are left out. Calls of active or inactive are those of the source. Calls come from the whole dose curve; as a rule, active = well fitted inhibition curve with a large enough effect; inconclusive = small, poorly fitted or top-dose-only effect; inactive = flat fitted curve, though single readings scatter.

What all share (assay): qHTS profiling for inhibitors of Plasmodium falciparum proliferation (AID 504749); note: nearly all actives have a fitted effect of over 60% in size
What all share (settings): P. falciparum in erythrocytes, SYBR Green DNA, 72 h; series mostly up to 28.7 µM

Test [1] deals with CP291. In short, it runs like this: (§1)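 SYBR Green fluorescence (ex 485 nm, em 535 nm) reports parasite DNA after 72 h compound exposure of infected red cells at 0.3% parasitemia, 2.5% hematocrit; signal normalized to 0.29 uM artemisinin and vehicle wells.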
The subject of test [2] is CP305. In outline: as §1
Test [3] deals with CP315. In outline:
as §1

For test [4], the system named is CP325. In short, it runs like this: as §1
Test [5] deals with CP329. In short, it runs like this:
as §1

Test [6] has as its system CP335. In outline: as §1
Test [7] relates to DFO2036. In short, it runs like this: as §1
The test system of test [8] is DIV14. In short, it runs like this:
as §1

The subject of test [9] is DIV17. In outline:
as §1

Test [10] concerns DIV30. In short, it runs like this: as §1
Test [11] concerns Dd2. In outline:
as §1

Test [12] relates to ECU. In outline: as §1
The test system of test [13] is FAB9. In outline:
as §1

In test [14] the test system is ICS. In outline: as §1
For test [15], the system named is JCK. In short, it runs like this: as §1
Test [16] concerns N140. In outline: as §1
In test [17] the test system is P93_24. In outline: as §1
The subject of test [18] is CP297. In outline: as §1
The test system of test [19] is GB4. In outline: as §1
In test [20] the test system is HB3. In short, it runs like this:
as §1
Potency is the fitted concentration of half-maximal effect.

For the molecule `CCCCCCCCCCCCCCCCOP(=O)([O-])OCC[N+](C)(C)C`, the Potency entry in test [1], in test [2], in test [3], in test [4], in [5] and in [6] was “inactive” throughout. The Potency entry in test [7], in test [8], in [9], in [10], in [11] and in [12] was “inactive” in each case. Moreover, the Potency entry in test [13], in [14], in [15], in test [16] and in [17] was “inactive” each time.
With `CC(C)(C)CC(C)(C)c1ccc(O)c(Cc2ccc(Cl)cc2Cl)c1`, the Potency was 3.38 µM (active) in test [1]; 1.69 µM (active) in test [18]; 3.79 µM (active) in [3]; 3.79 µM (active) in test [4]; 4.78 µM (active) in [5]; 1.51 µM (active) in [6]. Also, the Potency was 2 µM (active) in [7]; 0.601 µM (active) in test [8]; 1.07 µM (active) in [9]; 1.51 µM (active) in test [10]; 1.58 µM (active) in test [11]; 2 µM (active) in test [12]. The Potency is 5.62 µM (active) in [13]; 0.849 µM (active) in test [19]; 2 µM (active) in test [20]; 0.316 µM (active) in [14]; 3.16 µM (active) in test [15]; 0.794 µM (active) in test [16]. Also, in test [17], the Potency was 1.26 µM (active).
On to `C[C@H](O)C(=O)Nc1c(I)c(C(=O)NC(CO)CO)c(I)c(C(=O)NC(CO)CO)c1I`, for which the Potency entry in [1], in [18], in test [2], in [4], in [5] and in [6] was “inactive” each time. The Potency entry in test [7], in [8], in [9], in [10], in [11] and in [12] was “inactive” each time. Besides, the Potency result in [13], in test [19], in [20], in test [14], in test [15] and in test [16] was “inactive” in each case. Also, the Potency result in test [17] is “inactive”.
Turning to `CNCCC(Oc1ccccc1C)c1ccccc1` (centres undefined), the Potency result in [1], in test [18], in test [3], in [4], in [6] and in test [7] was “inactive” throughout. Also, the Potency entry in test [12], in test [13], in test [19], in [20] and in test [15] was “inactive” in each case. Also, the Potency in test [8] is 6.01 µM (active); in [9], 6.75 µM (active); in test [11], 7.08 µM (active).
Consider `Oc1ccc(Cl)cc1Sc1cc(Cl)ccc1O`, for which the Potency entry in test [1], in test [2], in [3], in [4], in test [5] and in [7] was “inactive” each time. Besides, the Potency result in test [11], in [13], in test [20], in test [15], in test [16] and in test [17] was “inactive” throughout. Also, in test [14], the Potency was 8.91 µM (active).
Take `COc1c(C)c2c(c(O)c1C/C=C(\C)CCC(=O)O)C(=O)OC2`: the Potency in test [1] was 4.05 µM (active); in [18] it was 5.1 µM (active); in [2] it was 4.05 µM (active); in test [5] it was 6.42 µM (active); in [6], 3.22 µM (active); in [7], 2.51 µM (active). Also, the Potency in test [8] is 6.42 µM (active); in test [9] it was 6.42 µM (active); in test [10], 5.1 µM (active); in [11] it was 3.55 µM (active); in test [12] it was 5.01 µM (active); in test [19], 5.1 µM (active). The Potency in test [14] was 3.55 µM (active); in test [16], 3.16 µM (active); in [17], 2.82 µM (active).
`CCN1CCCC1=O`: the Potency result in [1], in test [2], in test [3], in [4], in test [5] and in [6] was “inactive” each time. Also, the Potency result in test [7], in test [8], in test [9], in [10], in [11] and in [12] was “inactive” in each case. Also, the Potency entry in [13], in [19], in test [20], in [14], in test [15] and in test [16] was “inactive” throughout. In addition, the Potency entry in [17] is “inactive”.
As for `Cc1ccc(O)c2ncccc12`, the Potency entry in test [1], in test [18], in [2], in [3], in [4] and in test [5] was “inactive” throughout. Also, the Potency entry in test [10], in test [13], in [20], in test [15] and in test [17] was “inactive” throughout.
On to `Oc1ccc(O)cc1`, for which the Potency result in test [1], in [9], in [13] and in test [15] was “inactive” throughout. Moreover, the results for the Potency in test [6] and in test [14] were 2.39 µM (active) and 11.2 µM (active), respectively.
Consider `Oc1c(I)cc(Cl)c2cccnc12`, for which the Potency result in [18], in test [2], in test [3], in test [4], in test [5] and in test [6] was “inactive” each time. The Potency result in [9], in [10], in test [11], in test [12], in test [13] and in test [20] was “inactive” throughout. The Potency result in test [15] and in test [17] was “inactive” in each case.
With `Cc1ccnc(NS(=O)(=O)c2ccc(N)cc2)n1`, the Potency entry in [1], in test [18], in test [2], in test [4], in test [5] and in [6] was “inactive” each time. For the same molecule, the Potency entry in test [7], in test [8], in [9], in [10], in [11] and in test [12] was “inactive” each time. For the same molecule, the Potency entry in test [13], in test [19], in test [20], in [14], in test [15] and in [16] was “inactive” throughout. In [17], the Potency result was “inactive”.
On to `COc1ccc(/C=C/C(=O)c2ccc(OC)cc2OC)cc1`, for which the Potency was 8.49 µM (active) in test [1]; 8.49 µM (active) in [18]; 6.01 µM (active) in test [2]; 12 µM (active) in test [4]; 6.75 µM (active) in test [6]; 7.94 µM (active) in test [7]. Further, the Potency was 10.7 µM (active) in [8]; 16.9 µM (active) in [9]; 12 µM (active) in test [10]; 7.08 µM (active) in test [11]; 8.91 µM (active) in test [12]; 8.91 µM (active) in test [13]. For the same molecule, the Potency in test [19] was 7.57 µM (active); in [20], 10 µM (active); in test [14], 12.6 µM (active); in test [15], 8.91 µM (active); in test [16], 11.2 µM (active); in test [17] it was 8.91 µM (active).
